Composite z-score and z-score data for six molecules are collected here from PubChem BioAssay.

A short description of experiment [1]: small molecules captured by biotinylated probe aFSTL3 – biochemical, small-molecule microarray, fluorescence 635/667, stem cell growth factor project, primary screen (AID 1064).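 Note: measures binding of the biotinylated anti-FSTL3 antibody to printed compounds.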 The following applies: higher = more signal.
The nature of experiment [2]: binders from COS7 lysate, DM2A8 probe, primary screen, torsin A project, cell lysate, small-molecule microarray, fluorescence 635/667 (AID 1065). To be noted: higher = more signal, COS7 lysate expressing mutant human TOR1A.
Experiment [3] in a line: small molecules captured by biotinylated probe aFGF2 – biochemical, small-molecule microarray, fluorescence 635/667, stem cell growth factor project, primary screen (AID 1067).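 Note: measures binding of biotinylated aFGF2 protein to printed compounds on slides; z-score merges feature fluorescence and signal-to-noise across triplicate slides.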 The following applies: higher = more signal.
Experiment [4] in a line: small molecules captured by biotinylated probe aFGF10 – biochemical, small-molecule microarray, fluorescence 635/667, stem cell growth factor project, primary screen (AID 1071).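 Note: score merges 667 nm spot intensity and signal to noise from triplicate slides.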 To be noted: higher = more signal.
For experiment [5], the target named is Neurogenic locus notch homolog protein 2 (Homo sapiens) (UniProt Q04721). In words: small molecules binding Notch2 protein – biochemical, small-molecule microarray, 635 nm fluorescence, stem cell growth factors, primary screen (AID 1073). The following applies: higher = more signal.
In experiment [6] the target is Pro-neuregulin-1, membrane-bound isoform (Homo sapiens) (UniProt Q02297). Briefly: small molecules binding neuregulin-1 protein – biochemical, small-molecule microarray, fluorescence 635/667, psychiatric disease protein project, primary screen (AID 1075).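 Note: score combines 667 nm spot fluorescence with signal to noise.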 To be noted: NRG1 binding, 635 nm fluorescence, higher = more signal.
For experiment [7], the system named is Neuregulin-1 EGF-like domain. Briefly: small molecules binding NRG1 EGF domain – biochemical, small-molecule microarray, 635 nm fluorescence, primary screen (AID 1081).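 Note: binding of the protein to compounds printed on small-molecule microarray slides.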 The following applies: higher = more signal.
Experiment [8] in a line: FRG1 expression reporter modulators in myotubes – cell-based, C2C12 myotubes, firefly/Renilla luciferase, luminescence, FRG1 inhibition for FSHD, primary screen (AID 1084). To be noted: FRG1 promoter luciferase, higher = more signal, called active from +8 up or from −8 down.
Experiment [9] is described as follows: small molecules captured by biotinylated probe aFST – biochemical, small-molecule microarray, fluorescence 635/667, stem cell growth factor project, primary screen (AID 1086).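 Note: score merges 667 nm fluorescence with signal-to-noise of each printed compound spot.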 To be noted: higher = more signal.
Experiment [10] can be described thus: binders of probe aHhip on microarray, primary screen, stem cell growth factor project, biochemical, small-molecule microarray, fluorescence 635/667 (AID 1087).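 Note: score merges spot fluorescence at 667nm with spot signal to noise ratio.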 To be noted: higher = more signal.
The test system of experiment [11] is PRMT1 (protein arginine N-methyltransferase 1). Briefly: small molecules binding arginine methyltransferase PRMT1 – biochemical, small-molecule microarray, 635 nm fluorescence, primary screen (AID 1088).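 Note: binding of Prmt1 protein to compounds spotted on small-molecule microarray slides.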 To be noted: higher = more signal.
Experiment [12] is described as follows: growth effects on S. cerevisiae YJM789 – YJM789 clinical isolate, OD600, 24 h, basal, primary screen (AID 1089).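 Note: growth of clinical yeast isolate S. cerevisiae YJM 789 seeded 1000 cells per well; test concentration not given here.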 The following applies: higher = more signal, called active from +8 up or from −8 down.
Experiment [13] is described as follows: S. pombe growth modifiers, basal conditions – strain 972, OD600, 24 h, no modulator, primary screen (AID 1090).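 Note: basal condition with compound alone and no growth modifier present; test concentration not given here.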 To be noted: S. pombe 972 growth, higher = more signal, called active from +8 up or from −8 down.
Experiment [14] can be described thus: budding yeast growth modifiers under rapamycin – strain BY4716, OD600, 96 h, primary screen (AID 1091). Note: test concentration not given here. To be noted: S. cerevisiae BY4716 + rapamycin, higher = more signal, called active from +8 up or from −8 down.
Experiment [15] has as its target Torsin-1A-interacting protein 2 (Homo sapiens) (UniProt Q8NFQ8). Briefly: small molecules binding lysate-expressed LULL1 – cell lysate, human LULL1 lysate, 635/667 nm fluorescence, primary screen (AID 1092).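 Note: probe is lysate of COS7 cells overexpressing human LULL1; score merges per-feature 667 nm fluorescence with signal-to-noise.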 The following applies: small-molecule microarray, hLULL1 lysate binding, 635 nm fluorescence; higher = more signal.
The nature of experiment [16]: optical density change of DRC41 E. coli – strain DRC41, OD650, 24 h, E. coli filamentation project, primary screen (AID 1093).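 Note: MC1000 strain lacking acrAB efflux and sulA so SOS filamentation is blocked; test concentration not given here.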 The following applies: E. coli DRC41 growth, higher = more signal, called active from +8 up or from −8 down.
Experiment [17] in a line: probe aLefty2 binding to arrayed compounds – biochemical, biotinylated probe, 635/667 nm fluorescence, primary screen (AID 1094).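 Note: score merges spot fluorescence near 667 nm with spot signal-to-noise ratio.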 To be noted: small-molecule microarray, higher = more signal.
In experiment [18] the test system is Noggin (protein binding on small-molecule microarray). Briefly: small molecules binding Noggin protein – biochemical, 635/667 nm fluorescence, primary screen (AID 1095).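 Note: score merges 667 nm feature fluorescence with signal to noise over triplicate slides.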 The following applies: 635 nm fluorescence, higher = more signal.
Experiment [19] addresses Neurogenic locus notch homolog protein 3 (Homo sapiens) (UniProt Q9UM47). Briefly: small molecules binding NOTCH3 protein – biochemical, 635/667 nm fluorescence, primary screen (AID 1096). The following applies: small-molecule microarray, 635 nm fluorescence, higher = more signal.
Experiment [20] is described as follows: probe aEGFR binding to arrayed compounds – biochemical, biotinylated probe, 635/667 nm fluorescence, primary screen (AID 1097).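 Note: probe is a biotinylated anti-EGFR antibody binding compounds printed on slides; score combines fluorescence near 667 nm and signal to noise of each spot.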 The following applies: small-molecule microarray, higher = more signal.

Calls of active or inactive are those of the source.

Sequence of Neurogenic locus notch homolog protein 2 (Homo sapiens) (Q04721 whole entry, looked up, canonical isoform): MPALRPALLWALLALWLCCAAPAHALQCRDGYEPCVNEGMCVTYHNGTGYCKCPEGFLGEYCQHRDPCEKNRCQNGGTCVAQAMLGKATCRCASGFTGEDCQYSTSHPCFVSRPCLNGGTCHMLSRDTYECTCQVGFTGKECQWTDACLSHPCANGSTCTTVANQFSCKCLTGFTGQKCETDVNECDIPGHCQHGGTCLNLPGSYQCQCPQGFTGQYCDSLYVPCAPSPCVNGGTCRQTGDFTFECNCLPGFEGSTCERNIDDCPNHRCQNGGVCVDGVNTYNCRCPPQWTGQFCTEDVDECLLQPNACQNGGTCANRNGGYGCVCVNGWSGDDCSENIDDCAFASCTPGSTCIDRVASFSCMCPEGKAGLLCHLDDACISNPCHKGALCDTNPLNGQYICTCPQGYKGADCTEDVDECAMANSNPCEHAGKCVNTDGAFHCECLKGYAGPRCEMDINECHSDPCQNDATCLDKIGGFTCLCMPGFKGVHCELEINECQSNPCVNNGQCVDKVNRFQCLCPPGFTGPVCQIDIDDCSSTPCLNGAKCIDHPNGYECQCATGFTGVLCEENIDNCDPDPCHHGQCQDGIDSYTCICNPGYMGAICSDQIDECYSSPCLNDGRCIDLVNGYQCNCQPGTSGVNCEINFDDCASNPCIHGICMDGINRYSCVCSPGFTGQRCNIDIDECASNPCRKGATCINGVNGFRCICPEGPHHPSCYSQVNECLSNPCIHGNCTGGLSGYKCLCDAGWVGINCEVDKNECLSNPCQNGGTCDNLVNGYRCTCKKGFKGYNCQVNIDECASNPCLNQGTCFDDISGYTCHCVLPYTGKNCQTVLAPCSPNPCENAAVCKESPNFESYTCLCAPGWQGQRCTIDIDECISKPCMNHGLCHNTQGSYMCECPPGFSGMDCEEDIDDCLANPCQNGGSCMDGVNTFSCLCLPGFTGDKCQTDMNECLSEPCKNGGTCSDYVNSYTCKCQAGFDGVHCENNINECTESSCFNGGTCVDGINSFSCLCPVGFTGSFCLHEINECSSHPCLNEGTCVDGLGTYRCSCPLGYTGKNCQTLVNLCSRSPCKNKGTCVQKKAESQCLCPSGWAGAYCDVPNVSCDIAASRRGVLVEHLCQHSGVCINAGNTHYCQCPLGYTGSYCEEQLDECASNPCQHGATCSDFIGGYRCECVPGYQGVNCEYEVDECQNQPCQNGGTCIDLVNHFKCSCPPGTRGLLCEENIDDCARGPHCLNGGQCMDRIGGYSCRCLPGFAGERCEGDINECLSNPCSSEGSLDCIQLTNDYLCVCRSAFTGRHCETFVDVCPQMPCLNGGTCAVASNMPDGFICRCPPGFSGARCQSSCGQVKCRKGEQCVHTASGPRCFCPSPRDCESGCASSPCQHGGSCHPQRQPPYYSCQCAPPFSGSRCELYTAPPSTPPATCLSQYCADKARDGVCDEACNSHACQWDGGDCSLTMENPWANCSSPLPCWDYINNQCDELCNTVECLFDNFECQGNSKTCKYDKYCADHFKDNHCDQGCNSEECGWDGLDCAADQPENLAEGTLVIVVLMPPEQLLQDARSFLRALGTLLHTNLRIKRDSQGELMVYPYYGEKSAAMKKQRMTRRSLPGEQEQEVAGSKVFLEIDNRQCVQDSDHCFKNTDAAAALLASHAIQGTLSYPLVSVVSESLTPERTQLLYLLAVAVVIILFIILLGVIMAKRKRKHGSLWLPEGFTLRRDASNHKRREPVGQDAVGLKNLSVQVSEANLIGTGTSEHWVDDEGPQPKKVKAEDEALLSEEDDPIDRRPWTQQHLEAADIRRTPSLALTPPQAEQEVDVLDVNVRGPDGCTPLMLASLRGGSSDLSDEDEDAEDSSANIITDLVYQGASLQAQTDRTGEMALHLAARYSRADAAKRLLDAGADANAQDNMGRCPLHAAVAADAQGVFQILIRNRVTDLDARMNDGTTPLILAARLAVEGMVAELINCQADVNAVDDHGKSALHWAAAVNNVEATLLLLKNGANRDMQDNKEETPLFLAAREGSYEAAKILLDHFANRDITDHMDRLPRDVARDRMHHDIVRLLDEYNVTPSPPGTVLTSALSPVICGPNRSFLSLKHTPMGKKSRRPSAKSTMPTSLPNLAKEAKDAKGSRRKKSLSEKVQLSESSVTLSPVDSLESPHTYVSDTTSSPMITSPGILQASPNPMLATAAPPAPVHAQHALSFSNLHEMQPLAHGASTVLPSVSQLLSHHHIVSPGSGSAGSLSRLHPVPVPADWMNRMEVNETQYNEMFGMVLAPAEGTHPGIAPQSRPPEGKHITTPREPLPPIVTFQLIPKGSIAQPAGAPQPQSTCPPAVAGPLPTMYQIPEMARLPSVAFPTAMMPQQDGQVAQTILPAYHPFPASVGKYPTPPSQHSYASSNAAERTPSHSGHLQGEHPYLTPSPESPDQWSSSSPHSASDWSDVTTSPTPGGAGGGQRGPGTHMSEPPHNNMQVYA
Sequence of Torsin-1A-interacting protein 2 (Homo sapiens) (Q8NFQ8 whole entry, looked up): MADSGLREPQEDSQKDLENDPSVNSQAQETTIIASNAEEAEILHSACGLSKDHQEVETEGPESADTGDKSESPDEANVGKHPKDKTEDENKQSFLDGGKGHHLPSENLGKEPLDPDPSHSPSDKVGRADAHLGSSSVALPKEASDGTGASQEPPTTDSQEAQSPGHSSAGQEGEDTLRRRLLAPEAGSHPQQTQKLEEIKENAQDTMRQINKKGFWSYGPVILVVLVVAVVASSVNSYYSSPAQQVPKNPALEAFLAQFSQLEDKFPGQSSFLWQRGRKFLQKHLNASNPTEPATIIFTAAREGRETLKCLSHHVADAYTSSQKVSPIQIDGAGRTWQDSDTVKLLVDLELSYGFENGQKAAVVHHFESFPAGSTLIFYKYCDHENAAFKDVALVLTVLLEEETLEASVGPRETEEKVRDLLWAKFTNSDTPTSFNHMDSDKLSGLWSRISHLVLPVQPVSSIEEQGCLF
Sequence of Pro-neuregulin-1, membrane-bound isoform (Homo sapiens) (Q02297 whole entry, looked up, the tested form may be a part, canonical isoform): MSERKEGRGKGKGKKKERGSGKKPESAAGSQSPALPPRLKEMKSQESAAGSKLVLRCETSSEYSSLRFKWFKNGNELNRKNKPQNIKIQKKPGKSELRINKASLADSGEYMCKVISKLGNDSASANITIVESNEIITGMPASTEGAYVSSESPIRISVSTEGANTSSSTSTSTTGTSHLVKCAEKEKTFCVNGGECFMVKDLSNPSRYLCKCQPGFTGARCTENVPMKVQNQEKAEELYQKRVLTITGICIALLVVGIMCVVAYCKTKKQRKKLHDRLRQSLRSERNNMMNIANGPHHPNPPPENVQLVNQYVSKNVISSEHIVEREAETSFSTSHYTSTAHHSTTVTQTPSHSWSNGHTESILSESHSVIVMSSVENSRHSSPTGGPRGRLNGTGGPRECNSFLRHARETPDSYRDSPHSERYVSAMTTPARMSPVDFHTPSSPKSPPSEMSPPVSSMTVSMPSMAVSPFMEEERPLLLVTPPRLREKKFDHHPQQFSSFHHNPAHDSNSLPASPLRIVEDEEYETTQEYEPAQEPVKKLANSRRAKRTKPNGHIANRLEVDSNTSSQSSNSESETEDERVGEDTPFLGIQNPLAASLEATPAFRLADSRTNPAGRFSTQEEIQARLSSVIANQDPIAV

As for `CC(C)c1ccc(NN2C(C(O)c3c(F)cccc3Cl)C=CC3C(=O)N(c4ccccc4)C(=O)C32)cc1` (stereo not given), the composite z-score was 1.07 in experiment [1]; 0.177 in [2]; 0.0923 in experiment [3]; 0.653 in experiment [4]; 1.52 in [5]; 1.31 in experiment [6]. Besides, the composite z-score in [7] is 0.973; in [9] it was 1.68; in experiment [10] it was -0.139; in experiment [11], 1.48; in experiment [15], 3; in experiment [17], 0.545. Besides, the results for the composite z-score in experiment [18], in [19] and in experiment [20] were -0.041, 1.07 and 0.431, respectively. Moreover, the z-score in experiment [8] is 2.73 (inactive); in [12] it was 0.808 (inactive); in [13], 1.83 (inactive); in experiment [14], 1.63 (inactive); in experiment [16], -2.2 (inactive).

Regarding `CC(C)C[C@@H]1NC(=O)[C@H]2C[C@@H](C(=O)NCCCCCNC(=O)CS)[C@@H](c3cccc(OCCO)c3)N2C1=O`, the composite z-score in [1] was -0.197; in experiment [2], 0.235; in experiment [3], -0.0474; in experiment [4] it was 0.387; in experiment [5], 1.25; in experiment [6] it was 1.03. The composite z-score in experiment [7] was 1.31; in experiment [9] it was 0.707; in [10], -0.173; in experiment [11], 1.53; in experiment [15] it was 3.06; in [17] it was 0.106. Further, the composite z-score stood at 1.98 in experiment [18], 1.07 in [19] and 0.111 in experiment [20]. In addition, the z-score in experiment [8] was 0.209 (inactive); in experiment [12] it was -0.454 (inactive); in experiment [13], -0.267 (inactive); in experiment [14] it was 0.0073 (inactive); in experiment [16] it was -0.187 (inactive).

Consider `CCOC(=O)C1=CCC(c2ccc([N+](=O)[O-])cc2)N(S(=O)(=O)c2ccc(C)cc2)C1` (stereo not given), for which the composite z-score in experiment [1] was 0.557; in experiment [2] it was -0.0288; in [3] it was -0.0878; in [4], 0.294; in experiment [5], 0.716; in [6] it was 0.459. Also, the composite z-score in experiment [7] is 0.81; in experiment [9] it was 0.406; in experiment [10], -0.174; in experiment [11] it was -0.394; in [15], 1.28; in experiment [17], 0.0478. Besides, the composite z-score was -0.281 in [18], 0.422 in experiment [19] and 0.0296 in experiment [20]. Also, the z-score in experiment [8] was -2.47 (inactive); in experiment [12] it was 1.33 (inactive); in [13] it was 2.26 (inactive); in experiment [14], 4.61 (inactive); in experiment [16], 0.638 (inactive).

With `CCOC(=O)[C@H]1C/C=C/C[C@H](C(=O)OCC)C(=O)O[C@H]2[C@@H](OC)O[C@H](CO)[C@@H](OC(=O)Nc3ccc4c(c3)OCO4)[C@@H]2OC1=O`, the composite z-score in [1] is -0.267; in experiment [2], 0.451; in [3] it was 0.0302; in experiment [4], 0.718; in experiment [5], 0.235; in experiment [6], 1.5. Besides, the composite z-score in experiment [7] is 1.25; in experiment [9], 0.0008; in experiment [10] it was -0.212; in experiment [11], 0.921; in experiment [15], 2.35; in experiment [17], -0.0238. Further, the composite z-score in experiment [18] was -0.259; in experiment [19] it was 0.145; in experiment [20], -0.071. Moreover, the z-score in experiment [8] is 0.891 (inactive); in experiment [12] it was 1.12 (inactive); in experiment [13] it was 0.079 (inactive); in [14], 6.03 (inactive); in experiment [16], 1.59 (inactive).

Regarding `CCOC(=O)C1=CCC(C(C)(C)C)N(S(=O)(=O)c2ccc(C)cc2)C1` (stereo not given), the composite z-score was -0.735 in experiment [1]; 2.2 in experiment [2]; 0.0954 in experiment [3]; 1.23 in experiment [4]; 1.49 in experiment [5]; 0.673 in experiment [6]. Besides, the composite z-score in experiment [7] was determined as 1.19; in experiment [9], 0.533; in experiment [10], 0.0139; in experiment [11], 1.54; in experiment [15], 3.3; in experiment [17] it was 0.0277. Besides, the composite z-score in [18] was 1.47; in experiment [19], 1.13; in experiment [20] it was 0.139. The z-score in [8] was -2.07 (inactive); in [12] it was -0.792 (inactive); in [13], -1.75 (inactive); in experiment [14] it was 1.66 (inactive); in experiment [16], -0.756 (inactive).

Turning to `COc1ccc([Si](C)(C)[C@@H]2[C@@H](CC(=O)N(CCO)Cc3ccccc3)O[C@]3(C(=O)N(C)c4ccccc43)[C@H]2C)cc1`, the composite z-score is 1.02 in [1]; -0.135 in experiment [2]; -0.0336 in experiment [3]; 0.628 in [4]; 0.525 in [5]; 0.872 in [6]. Also, the composite z-score in experiment [7] came out at 1.11; in experiment [9] it was 1.21; in experiment [10], 0.411; in [11], 1.54; in experiment [15] it was 1.81; in experiment [17], 0.512. The composite z-score in [18] was 1.21; in [19] it was 0.963; in experiment [20] it was 0.238. For the same molecule, the z-score in [8] was -2.19 (inactive); in experiment [12] it was -0.943 (inactive); in experiment [13], 0.14 (inactive); in experiment [14], 0.451 (inactive); in experiment [16] it was -0.0145 (inactive).
